# Biological target: ACSL3
# Assay: pooled miR-30 sensor sort-seq; sequence = guide strand
# Conditions: shRNA
# Note: reference of the scale not given here.
row,Sequence,sensor-assay potency score (higher = more potent)
1,TTTAGCTTCATGGTAGATGGTT,0.468
2,TTTTGCTTCATTTTTGTAGTAC,0.298
3,TTTTTGAAGACTGATCTGCTAA,0.185
4,TTTCACAGCAAACTAATGGTGC,-0.648
5,TTTACTAGTAATGATGTTGGTC,0.628
6,TTGCTGAAATAGCAGCTTCGGA,-0.935
7,TAATTCTAGAACATGGGCCAGA,-0.696
8,ATACTGTCCAAGAATAACCTTT,-0.208
9,TTGTAGTCCCACACTTCGGAAA,-1.33
10,TAATCTTTAAGCATCCATCGGG,0.641
11,TTGAATTTACAGGCTTTGCTTT,-0.455
12,TAAAGTATCACATCCAGGGTAT,0.0296
13,TTATCTAAAGTATCACATCCAG,-0.397
14,TAATTTTTGAAGACTGATCTGC,0.522
15,TTTGATTTCACAGCAAACTAAT,-0.867
